This note sets out measurements from PubChem BioAssay (NCATS).

Values without a mark were called inactive. Inconclusive results are not listed. Calls of active or inactive are those of the source.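 The calls were made as follows, unless noted: active = compounds whose dose series gives a full or clear partial fitted curve of increased nuclear translocation; inconclusive = weak partial curve or effect only at the top dose; inactive = no dose-dependent translocation response.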

Glucocorticoid receptor (Homo sapiens), sequence (P04150 whole entry, looked up): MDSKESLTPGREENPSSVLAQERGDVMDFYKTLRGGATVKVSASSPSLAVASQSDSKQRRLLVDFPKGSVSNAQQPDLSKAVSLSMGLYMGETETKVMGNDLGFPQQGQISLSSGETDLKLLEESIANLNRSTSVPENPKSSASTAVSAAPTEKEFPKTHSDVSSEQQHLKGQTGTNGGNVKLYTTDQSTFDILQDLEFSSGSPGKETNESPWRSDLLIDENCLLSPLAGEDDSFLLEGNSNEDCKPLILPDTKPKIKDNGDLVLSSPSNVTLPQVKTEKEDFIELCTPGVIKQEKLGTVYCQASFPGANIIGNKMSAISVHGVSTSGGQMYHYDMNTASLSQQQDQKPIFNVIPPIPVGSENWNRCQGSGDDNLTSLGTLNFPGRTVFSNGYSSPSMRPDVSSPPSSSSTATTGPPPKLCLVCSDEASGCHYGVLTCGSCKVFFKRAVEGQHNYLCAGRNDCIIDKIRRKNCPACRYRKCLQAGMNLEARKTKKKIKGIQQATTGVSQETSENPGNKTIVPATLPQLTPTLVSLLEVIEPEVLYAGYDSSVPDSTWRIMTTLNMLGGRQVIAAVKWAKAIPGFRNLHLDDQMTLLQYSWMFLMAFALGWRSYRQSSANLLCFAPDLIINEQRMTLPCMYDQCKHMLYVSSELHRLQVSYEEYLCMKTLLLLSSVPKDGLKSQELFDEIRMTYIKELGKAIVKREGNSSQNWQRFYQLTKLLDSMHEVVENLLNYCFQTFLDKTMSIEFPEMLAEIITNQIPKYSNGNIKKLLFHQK

System in one assay: not listed separately
Nature of the assay: Stat Signaling Pathway (AID 446; active = well fitted curve in either direction with a large enough effect, not every such curve was filed as active;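 also: ME-180 cervical cancer cells given 40 pM IL-6 alongside compound; SIE-controlled beta-lactamase reporter measured as 460/530 nm FRET emission ratio; % is scaled to controls: 0 for no effect and ±100 for the full control effect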). As to conditions: ME-180 SIE beta-lactamase reporter, IL-6 stimulated, 5 h; at 17.2 µM (top of the series) unless noted. A digest of the protocol: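 ME-180 SIE-bla cells; overnight plating; cpd + IL-6 40 pM, 5 h, 37 C; LiveBLAzer 2.5 h RT; 460/530 nm emission ratio. Normalized to 300 pM IL-6 and 125 nM JAK inhibitor controls.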
Regarding `Cc1ccc(CC2CC(=O)N(c3ccc4c(c3)OCCO4)C2=O)cc1` (stereo not given), the activity, negative = inhibition is 0.576%.

Regarding `Cn1ncc2nnn(-c3ccccc3)c(=O)c21`, the activity, negative = inhibition was 3.98%.

For the compound `CCOC(=O)COc1nc(N(C)C)nc(N(C)C)n1`, the activity, negative = inhibition was 8.42%.

On to `O=C(COc1ccc(F)cc1)OCCN1CCOCC1`, for which the activity, negative = inhibition was 11.3%.

Turning to `COCCNc1oc(-c2ccc(F)cc2)nc1C#N`, the activity, negative = inhibition is -2.97%.

Regarding `COc1ccccc1C1/C(=C(/O)c2cnn(-c3ccccc3)c2C)C(=O)C(=O)N1CCN(C)C` (stereo not given), the activity, negative = inhibition was 2.75%.

Regarding `COc1cc(C)nc(Oc2ccc(=O)n(C)n2)n1`, the activity, negative = inhibition was 1.84%.

For the compound `O=C(C1=C(O)C(=O)N(CCCN2CCOCC2)C1c1ccccn1)c1cc2ccccc2o1` (stereo not given), the activity, negative = inhibition was -5.61%.

On to `CCOCCN(C(=O)COC)c1cccc(OC)c1`, for which the activity, negative = inhibition was 6.59%.

As to `COc1ccc(C=NCCC2(O)CC(C)N(C)CC2C)cc1` (stereo not given), the activity, negative = inhibition was 11.9%.

Take `CCN(CC)CCN1C(=O)C(=O)/C(=C(/O)c2ccc(C)cc2)C1c1cccnc1` (stereo not given): the activity, negative = inhibition is 7.25%.

On to `COc1cc(C)nc(Oc2ccc(=O)[nH]n2)n1`, for which the activity, negative = inhibition is 13.6%.

Take `CC1(C)CC(=O)C2=C(C1)N(Cc1ccco1)C(=O)C2(NC(=O)c1cccnc1)C(F)(F)F` (stereo not given): the activity, negative = inhibition is -9.45%.

`CC(=O)[C@H]1[C@@H]2C(=O)N(c3cccc(Cl)c3)C(=O)[C@@H]2[C@H]2c3ccccc3C=CN21`: the activity, negative = inhibition was -13.6%.

For `CCOc1ccc(C2/C(=C(/O)c3ccc(F)cc3)C(=O)C(=O)N2CCCN(C)C)cc1` (stereo not given), the activity, negative = inhibition is 6.85%.

Take `CC1=C(C(=O)Nc2ccccc2)C(c2ccncc2)C(C#N)=C(SCC(=O)NC(C)C)N1` (stereo not given): the activity, negative = inhibition is -4.3%.

Turning to `COC(=O)C1=C(C)N=C2SC(C)C(=O)N2C1/C=C/c1ccccc1OC` (stereo not given), the activity, negative = inhibition was -6.43%.

On to `CCOC(=O)Cn1nc(C)c2ccccc2c1=O`, for which the activity, negative = inhibition was -2.19%.

With `CSc1nc2sc3c(c2c2nnnn12)CC(C)(C)OC3`, the activity, negative = inhibition is 15.4%.

Take `O=C1NCC(COCC2CC=CCC2)O1` (stereo not given): the activity, negative = inhibition was 2.08%.

Turning to `C=CCn1cnc2c(c1=O)c1nc3ccccc3nc1n2-c1ccc(Cl)cc1`, the activity, negative = inhibition is -1.17%.

As for `Cc1nc(-c2coc3cc(OCC(=O)O)ccc3c2=O)cs1`, the activity, negative = inhibition is 3.59%.

Consider `COc1ccc(C2C(C#N)=C(N)Oc3cc(C)n(CCN4CCOCC4)c(=O)c32)cc1OC` (stereo not given), for which the activity, negative = inhibition is 6.24%.

Regarding `Cc1ccc(N(CC(=O)O)C2SC(=O)NC2=O)cc1` (stereo not given), the activity, negative = inhibition is 6.57%.

On to `c1coc(-c2nnc3sc(-c4cccs4)nn23)c1`, for which the activity, negative = inhibition was -3.51%.

In the case of `Cc1cccc(NC(=O)c2cc(N3CCOCC3)nc3ccccc23)c1`, the activity, negative = inhibition was -0.239%.

Consider `CC(=O)OCC(=O)[C@@]1(O)CC[C@H]2[C@@H]3CCC4=CC(=O)C=C[C@]4(C)[C@@]3(Cl)[C@@H](Cl)C[C@@]21C`, for which the activity, negative = inhibition is -0.258%.

For the compound `COc1ccc(/C(O)=C2/C(=O)C(=O)N(CCCN(C)C)C2c2ccco2)cc1Cl` (stereo not given), the activity, negative = inhibition was 4.09%.

As for `O=C(NCCC1=CCCCC1)c1ccc(=O)oc1`, the activity, negative = inhibition is 7.23%.

On to `C=CCn1c(SCC(=O)NC23CC4CC(CC(C4)C2)C3)nc(O)cc1=O`, for which the activity, negative = inhibition was -2.84%.

Take `COC(=O)C(C)Sc1nc2c(c(=O)n(C)c(=O)n2C)n1CCC(C)C` (stereo not given): the activity, negative = inhibition was -10.8%.

Turning to `Cc1cccc(OCC(=O)N2CCC(N3CCOCC3)CC2)c1`, the activity, negative = inhibition was 2.76%.

As to `CCOC(=O)c1c(C(C#N)C#N)cc(C)nc1C`, the activity, negative = inhibition is 1.48%.

Turning to `CN1C(=O)CC(N2CCN(c3ccc(Cl)c(Cl)c3)CC2)C1=O` (stereo not given), the activity, negative = inhibition was 0.709%.

As to `N#CC1=C(N)N2C(=C(C#N)C1c1ccccc1)Sc1ccccc12` (stereo not given), the activity, negative = inhibition is 3.71%.

`O=C(CN1C(=O)c2ccccc2C1=O)NCc1ccccn1`: the activity, negative = inhibition is 10.5%.

As to `Cc1ccc(C2C(C(=O)c3cc4ccccc4o3)=C(O)C(=O)N2CCN(C)C)o1` (stereo not given), the activity, negative = inhibition was -0.311%.

On to `CCOC(=O)C(C)Oc1ccc2c(C)cc(=O)oc2c1C(C)=O` (stereo not given), for which the activity, negative = inhibition was 4.2%.

Consider `O=C(CN1C(=O)c2ccccc2S1(=O)=O)c1ccccc1`, for which the activity, negative = inhibition was 3.52%.

With `CC1(C)Cc2[nH]c(=O)c(C#N)cc2CS1`, the activity, negative = inhibition was 10.8%.

Another assay concerns the target Glucocorticoid receptor (Homo sapiens) (UniProt P04150). Nature of the assay: GR-GFP Redistribution (AID 450). Also: potency is read from the fitted curve at half-maximal effect. As to conditions: U2OS GR-GFP nuclear translocation, laser cytometry, 2 h; series mostly up to 20.6 µM.
With `Cc1ccc(CC2CC(=O)N(c3ccc4c(c3)OCCO4)C2=O)cc1` (stereo not given), the Potency was > 20.6 µM.

Consider `Cn1ncc2nnn(-c3ccccc3)c(=O)c21`, for which the Potency was > 20.6 µM.

With `CCOC(=O)COc1nc(N(C)C)nc(N(C)C)n1`, the Potency is > 20.6 µM.

As to `O=C(COc1ccc(F)cc1)OCCN1CCOCC1`, the Potency was > 20.6 µM.

For `COCCNc1oc(-c2ccc(F)cc2)nc1C#N`, the Potency is > 20.6 µM.

Turning to `COc1ccccc1C1/C(=C(/O)c2cnn(-c3ccccc3)c2C)C(=O)C(=O)N1CCN(C)C` (stereo not given), the Potency was > 20.6 µM.

`COc1cc(C)nc(Oc2ccc(=O)n(C)n2)n1`: the Potency was > 20.6 µM.

Consider `O=C(C1=C(O)C(=O)N(CCCN2CCOCC2)C1c1ccccn1)c1cc2ccccc2o1` (stereo not given), for which the Potency was > 20.6 µM.

Turning to `CCOCCN(C(=O)COC)c1cccc(OC)c1`, the Potency is > 20.6 µM.

As to `COc1ccc(C=NCCC2(O)CC(C)N(C)CC2C)cc1` (stereo not given), the Potency is > 20.6 µM.

For `CCN(CC)CCN1C(=O)C(=O)/C(=C(/O)c2ccc(C)cc2)C1c1cccnc1` (stereo not given), the Potency was > 20.6 µM.

Take `COc1cc(C)nc(Oc2ccc(=O)[nH]n2)n1`: the Potency is > 20.6 µM.

With `CC1(C)CC(=O)C2=C(C1)N(Cc1ccco1)C(=O)C2(NC(=O)c1cccnc1)C(F)(F)F` (stereo not given), the Potency is > 20.6 µM.

As to `CC(=O)[C@H]1[C@@H]2C(=O)N(c3cccc(Cl)c3)C(=O)[C@@H]2[C@H]2c3ccccc3C=CN21`, the Potency was > 20.6 µM.

With `CCOc1ccc(C2/C(=C(/O)c3ccc(F)cc3)C(=O)C(=O)N2CCCN(C)C)cc1` (stereo not given), the Potency is > 20.6 µM.

With `CC1=C(C(=O)Nc2ccccc2)C(c2ccncc2)C(C#N)=C(SCC(=O)NC(C)C)N1` (stereo not given), the Potency was > 20.6 µM.

Regarding `COC(=O)C1=C(C)N=C2SC(C)C(=O)N2C1/C=C/c1ccccc1OC` (stereo not given), the Potency was > 20.6 µM.

As for `CCOC(=O)Cn1nc(C)c2ccccc2c1=O`, the Potency was > 20.6 µM.

Turning to `CSc1nc2sc3c(c2c2nnnn12)CC(C)(C)OC3`, the Potency is > 20.6 µM.

For `O=C1NCC(COCC2CC=CCC2)O1` (stereo not given), the Potency was > 20.6 µM.

In the case of `C=CCn1cnc2c(c1=O)c1nc3ccccc3nc1n2-c1ccc(Cl)cc1`, the Potency was > 20.6 µM.

Regarding `Cc1nc(-c2coc3cc(OCC(=O)O)ccc3c2=O)cs1`, the Potency is > 20.6 µM.

For `COc1ccc(C2C(C#N)=C(N)Oc3cc(C)n(CCN4CCOCC4)c(=O)c32)cc1OC` (stereo not given), the Potency is > 20.6 µM.

`Cc1ccc(N(CC(=O)O)C2SC(=O)NC2=O)cc1` (stereo not given): the Potency is > 20.6 µM.

Regarding `c1coc(-c2nnc3sc(-c4cccs4)nn23)c1`, the Potency was > 20.6 µM.

With `Cc1cccc(NC(=O)c2cc(N3CCOCC3)nc3ccccc23)c1`, the Potency was > 20.6 µM.

`CC(=O)OCC(=O)[C@@]1(O)CC[C@H]2[C@@H]3CCC4=CC(=O)C=C[C@]4(C)[C@@]3(Cl)[C@@H](Cl)C[C@@]21C`: the Potency was 0.0078 µM (active).

Turning to `COc1ccc(/C(O)=C2/C(=O)C(=O)N(CCCN(C)C)C2c2ccco2)cc1Cl` (stereo not given), the Potency is > 20.6 µM.

In the case of `O=C(NCCC1=CCCCC1)c1ccc(=O)oc1`, the Potency is > 20.6 µM.

In the case of `C=CCn1c(SCC(=O)NC23CC4CC(CC(C4)C2)C3)nc(O)cc1=O`, the Potency was > 20.6 µM.

On to `COC(=O)C(C)Sc1nc2c(c(=O)n(C)c(=O)n2C)n1CCC(C)C` (stereo not given), for which the Potency was > 20.6 µM.

For `Cc1cccc(OCC(=O)N2CCC(N3CCOCC3)CC2)c1`, the Potency is > 20.6 µM.

With `CCOC(=O)c1c(C(C#N)C#N)cc(C)nc1C`, the Potency was > 20.6 µM.

Consider `CN1C(=O)CC(N2CCN(c3ccc(Cl)c(Cl)c3)CC2)C1=O` (stereo not given), for which the Potency was > 20.6 µM.

For `N#CC1=C(N)N2C(=C(C#N)C1c1ccccc1)Sc1ccccc12` (stereo not given), the Potency was > 20.6 µM.

As to `O=C(CN1C(=O)c2ccccc2C1=O)NCc1ccccn1`, the Potency is > 20.6 µM.

For `Cc1ccc(C2C(C(=O)c3cc4ccccc4o3)=C(O)C(=O)N2CCN(C)C)o1` (stereo not given), the Potency was > 20.6 µM.

Take `CCOC(=O)C(C)Oc1ccc2c(C)cc(=O)oc2c1C(C)=O` (stereo not given): the Potency is > 20.6 µM.

With `O=C(CN1C(=O)c2ccccc2S1(=O)=O)c1ccccc1`, the Potency is > 20.6 µM.

For `CC1(C)Cc2[nH]c(=O)c(C#N)cc2CS1`, the Potency was > 20.6 µM.
